Screens from PubChem.
In the library only some 12% were active in any assay of this set; here they are far more common.
BAZ2B block: blocks human BAZ2B; AID 504333; AlphaScreen BAZ2B-H3K14Ac peptide displacement; Q9UIF8; 360,000 compounds, 4.4% hits; Potency, µM (titrated, usually from 114 µM), usual class: inhibitors; note: nearly all actives have a fitted effect of over 60% in size
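Multi-concentration screen (max 110 uM) measuring displacement of acetylated histone H3 peptide from BAZ2B by AlphaScreen, using 50 nM protein, 50 nM peptide and 10 ug/mL streptavidin donor plus Ni-chelate acceptor beads.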
Sfp inh: blocks B. subtilis Sfp PPTase activity; 310,000 compounds, 3.5% hits; Potency, µM, most hits filed as inhibitors; AID 1490; Biochemical Sfp PPTase activity, qHTS;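 note: the enzyme is Sfp with the accession as filed and its product quenches rhodamine fluorescence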
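Step 1, compound plus 15 nM Sfp-PPTase, 15 min, room temperature. Step 2, add rhodamine-CoA (5 uM) and BHQ-2-YbbR (12.5 uM). Step 3, read 525/598 nm fluorescence at 0 and 30 min.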
G9a block: blocks human histone lysine methyltransferase G9a; G9a H3K9 monomethylation, AlphaScreen, 2 h; Potency, µM (doses to about 102 µM), hits mostly inhibitors; 350,000 compounds, 8.8% hits; AID 504332; note: nearly all actives have a fitted effect of over 75% in size
Target sequence (Q96KQ7 913-1193 limits assumed): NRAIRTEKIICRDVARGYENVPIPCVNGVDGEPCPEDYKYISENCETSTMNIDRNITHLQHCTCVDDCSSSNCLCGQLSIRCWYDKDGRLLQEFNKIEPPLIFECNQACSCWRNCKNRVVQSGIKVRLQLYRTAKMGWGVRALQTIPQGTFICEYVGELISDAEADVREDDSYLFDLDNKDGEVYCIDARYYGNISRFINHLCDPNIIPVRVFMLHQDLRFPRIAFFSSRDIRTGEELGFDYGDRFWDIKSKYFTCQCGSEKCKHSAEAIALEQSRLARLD
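Using a bead-based AlphaScreen, monomethylated H3K9 product from 2 h room-temperature reactions (G9a 20 nM, peptide 500 nM, SAM 20 uM) was detected with 0.5 ug/mL rabbit anti-H3K9me1 antibody.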
HP1b binding inh: inhibitors of HP1-beta chromodomain binding to methylated histone tails | P83916 | AlphaScreen HP1-beta / biotin-H3K9me3 peptide binding | Potency, µM (highest dose often 114 µM), most hits filed as inhibitors | 390,000 compounds, 0.56% hits; note: nearly all actives have a fitted effect of over 70% in size
Target sequence (P83916 whole entry, looked up): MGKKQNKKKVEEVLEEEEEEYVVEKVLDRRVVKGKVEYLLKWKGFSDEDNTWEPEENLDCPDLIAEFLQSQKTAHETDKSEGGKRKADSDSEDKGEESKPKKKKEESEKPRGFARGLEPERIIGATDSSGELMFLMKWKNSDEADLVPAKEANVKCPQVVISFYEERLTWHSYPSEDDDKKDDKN
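Compound inhibition of the preformed complex between 50 nM HP1-beta and 50 nM biotinylated H3K9me3 peptide was read by AlphaScreen. Buffer was PBS pH 7.4 with 0.01% Tween-20. Incubations ran 30 min at room temperature, with 10 ug/mL donor/acceptor beads.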
JMJD2A Tudor: JMJD2A Tudor domain (human) inhibition; O75164; AlphaScreen JMJD2A-Tudor / H3K4me3 peptide binding; Potency, µM (doses to about 114 µM), actives largely listed as inhibitors; 390,000 compounds, 4.4% hits; AID 504339; note: nearly all actives have a fitted effect of over 50% in size
PLK1 PBD block: blocks phosphopeptide binding to human PLK1 polo-box domain. AID 720504. P53350. Plk1 PBD binding of FITC phosphopeptide, fluorescence polarization. 360,000 compounds, 2.8% hits. Potency, µM, most hits filed as inhibitors; note: series mostly up to about 57 µM; nearly all actives have a fitted effect of over 65% in size
Hits are given with their value; 0 = inactive; ? = inconclusive; - = not tested or not shown; ! = repeats disagree; [ ] = remark or other dose. Calls come from the whole dose curve; as a rule, active = well fitted curve in the direction sought with a large enough effect; inconclusive = small, poorly fitted or top-dose-only effect, or another doubt; inactive = no such curve, though single readings can be large; an effect the other way counts as inactive or inconclusive.

SMILES	BAZ2B block	Sfp inh	G9a block	HP1b binding inh	JMJD2A Tudor	PLK1 PBD block
CCNC(=O)NC(=O)C(C)N1C(=O)NC(c2ccccc2)(c2ccccc2)C1=O (stereo unspecified)	0	0	0	0	0	0
COc1cc(C2C(C(=O)c3ccco3)=C(O)C(=O)N2c2cc(C)on2)cc(Br)c1O (stereo unspecified)	0	0	0	0	?	0
CCc1ccccc1NC(=O)COc1ccc(C(=S)N2CCCC2)cc1	0	?	0	0	71µM	?
CCn1c2ccccc2c2cc(CN3CCN(S(=O)(=O)CC)CC3)ccc21	20µM	?	11.2µM	-	-	-
CC(C)C(NC(=O)c1ccc(C(C)(C)C)cc1)C(=O)NCc1ccccn1 (stereo unspecified)	0	-	0[12.7 µM]	0	0	0
O=C(c1ccc(Br)cc1)N(Cc1ccco1)c1ccccn1	?	-	0	0	0	-
Cc1ccc(OCc2nc(-c3ccc(C(=O)N4CCN(c5cc(Cl)ccc5C)CC4)cc3)oc2C)cc1	0	-	0	0	0	-
COc1ccc(C2=NOC3(CC(=O)N(c4ccc5ccccc5c4)C3=O)C2)c(OC)c1 (stereo unspecified)	?	0	?	0	50µM	0
O=C(COC(=O)CCCc1nc2ccccc2s1)Nc1ncc(Cl)cc1Cl	?	0	?	0	?	0
CCOC(=O)C1=C(c2ccccc2)OC(N)=C(C#N)C1c1cccs1 (stereo unspecified)	?	?	?	0	0	0
Cc1ccc(-n2c(SCC(=O)Nc3ccc(N4CCOCC4)cc3)nc3ccccc3c2=O)cc1	0	?	0	0	0	0
COc1ccc(CCNC(=O)C(NS(=O)(=O)c2ccc3c(c2)CCN3C(C)=O)C(C)C)cc1OC (stereo unspecified)	0	0	40µM	-	-	-
CC(C)CC(=O)N=C1SC2CS(=O)(=O)CC2N1Cc1ccccc1Cl (stereo unspecified)	0	0	?	0	0	0
CCOC(=O)C1CCN(c2nc3ccccc3n2CC(=O)c2ccccc2)CC1	0	0	0	0	0	0
CCc1ccc(OCC(=O)NC(=S)Nc2cccc(CO)c2)c(Br)c1	0	25µM	0[12.7 µM]	0	0	0
COc1ccc2[nH]cc(CCNC(=O)c3ccc4ccccc4n3)c2c1	?	0	71µM	0	?	0
Cn1c(N)c(C(=O)COC(=O)c2ccccc2C(=O)c2ccc(Cl)cc2)c(=O)n(C)c1=O	-	-	-	0	0	0
O=C1C=C(Nc2ccccc2)c2ccccc2C1=O	?	0	39.8µM	?	0	0
COc1ccccc1-c1nnc(SCC(=O)N2CCCC2)o1	0	0	?	0	0	0
CC(=O)c1ccc(S(=O)(=O)N2Cc3ccccc3CC2C(=O)O)cc1 (stereo unspecified)	?	0	40µM	0	18µM	?
Cc1nn(C(C)C(=O)Nc2cccc(F)c2)c(=O)c2c1sc1ccccc12 (stereo unspecified)	0	-	0	0	0	-
O=[N+]([O-])c1ccccc1N/N=C/c1c[nH]c2ccccc12	10µM	0	?	12.6µM	11.2µM	0
CC1=NN(c2ccc(C(=O)O)c(N)c2)C(=O)C1	39.8µM	?	4.47µM	70.8µM	50.1µM	0
COc1ccc(Cn2c(SCc3ccc(C)cc3)nc3cc(OC)c(OC)cc3c2=N)cc1Cl	?	3.98µM	39.8µM	0	?	0
CN1CCN(c2nc(-c3ccc(N(C)C)cc3)nc3ccccc23)CC1	-	50µM	-	-	-	-
SMILES	BAZ2B block	Sfp inh	G9a block	HP1b binding inh	JMJD2A Tudor	PLK1 PBD block
Cc1ccc(C(=O)N2CC(=O)Nc3ccc(Br)cc3C2c2ccc(F)cc2)cc1C (stereo unspecified)	0	-	0	0	0	-
N#Cc1c(-c2ccccc2)cc(-c2ccco2)c(C#N)c1N	0	35µM	?	-	-	-
CCOC(=O)c1sc(N)nc1C(C)C	0	45µM	?	?	0	?
COc1cccc(/C=N/n2c(COc3ccccc3)n[nH]c2=S)c1	?	?	1.78µM	?	79.4µM	23.8µM
CCCC(CCC)C(=O)NC1CC(=O)N(c2ccc3c(c2)OCCO3)C1 (stereo unspecified)	0	-	0	0	0	-
COC(=O)c1cc(=O)nc2sc(-c3ccc(F)cc3)nn12	0	22µM	4µM	?	0	6.7µM
O=C(c1c(F)c(F)c(F)c(F)c1F)N1CCN(c2cccc(C(F)(F)F)c2)CC1	0	0	?	?	14µM	6µM
Fc1cccc(CNc2ncnc3ccc(-c4ccoc4)cc23)c1	0	-	0[12.7 µM]	-	-	-
COc1ccc(S(=O)(=O)NC2CCSc3ccccc32)cc1OC (stereo unspecified)	0	0	50.1µM	0	0	0
COc1ccc(CC(=S)N2CCOCC2)cc1	0	16µM	?	?	0	7.5µM
Cc1ccc(S(=O)(=O)NCCSc2nnnn2-c2ccc(Cl)c(C(=O)O)c2)cc1	0	-	0	0	0	-
Cc1ncccc1C(=O)N1CCCC(c2cc(C(=O)Nc3ccc(C(C)(C)C)cc3)no2)C1 (stereo unspecified)	-	-	-	-	-	0
CC1(C)CC(N=C2C([N+](=O)[O-])=CC=C3C2=NC2(CCCCC2)N3O)CC(C)(C)N1	0	0	-	0	0	0
Cc1ccc(C(=O)NC(=S)Nc2cccnc2Cl)cc1	0	56µM	?	0	0	0
O=C(CBr)Nc1c2c(nn1-c1ccccc1)CSC2	0	0	22.4µM	0	0	?
CCn1ccc2cc(S(=O)(=O)N3CCCN(C(=O)Nc4ccc(C)cc4Cl)CC3)ccc21	0	-	0	0	0	-
O=C1CCCCN1CCC(=O)N1CCCC(Nc2ccc(F)c(F)c2)C1 (stereo unspecified)	0	0	-	0	0	0
COc1cc2c(cc1NCc1ccccn1)oc1ccccc12	45µM	0	?	?	45µM	0
CN[C@@H]1[C@H](O[C@@H]2O[C@H](C)[C@@](O)(CO)[C@H]2O[C@H]2[C@H](O)[C@H](O)[C@H](N=C(N)N)[C@@H](O)[C@@H]2N=C(N)N)O[C@@H](CO)[C@H](O)[C@H]1O	-	0	10µM	-	-	-
CN(C)c1ccc(C(CNS(=O)(=O)c2ccc(F)cc2)N2CCCC2)cc1 (stereo unspecified)	?	-	0	0	?	-
CCC(=O)OCCNc1cc(Sc2nccn2C)c2nonc2c1[N+](=O)[O-]	0	?	?	0	0	2.12µM
O=[N+]([O-])c1cccc(C=Nc2cc3c(cc2Br)OCCO3)c1	?	0	50µM	0	?	0
COC(=O)c1c(Cl)c2n3ccccc3c(C)c(-c3ccccc3)c-2c1C(=O)OC	?	0	8.9µM	?	?	24µM
CN1/C(=C\C(=O)COC(=O)c2ccc([N+](=O)[O-])o2)C(C)(C)c2ccccc21	?	0	20µM	0	0	0
CC(=O)OC[C@@H]1O[C@H](C/C=N\OC[C@@H](O)COCc2ccco2)C=C[C@@H]1OC(C)=O	-	0	-	-	-	-
COc1ccc(N2CCN(C(=O)CCNS(=O)(=O)c3ccc(C)cc3)CC2)cc1	0	0	50.1µM	0	0	0
Cc1cccc(-c2n[nH]c(=S)n2C)c1	0	0	28µM	?	4.5µM	0
